Experimental data: PubChem BioAssay AID1259313 (Sanford-Burnham Center for Chemical Genomics, 2017)
About 8,500 (2.5%) of roughly 340,000 compounds were called active. Only a selection was taken, and actives are over-represented in it overall. A number with no mark means an inactive call.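 Rule for the calls: active = melting temperature shift of at least 10% of the positive control shift, at one fixed dose; inactive = the rest.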

What follows are compounds tested on Glutamate receptor ionotropic, NMDA 3A (GRIN3A) ligand-binding domain (assay: binders of NR3A ligand-binding domain, primary screen, biophysical, differential scanning fluorimetry, uHTS (AID 1259313)). Settings: NR3A LBD differential scanning fluorimetry, at 25 µM, stronger effect = higher value, 0% = protein alone, 100% = glycine-bound protein.

Row | SMILES | Tm shift relative to glycine control
1 | O=C(COC(=O)c1cccc(Br)c1)Nc1cccc2c1C(=O)c1ccccc1C2=O | 14.9% (active)
2 | CCCc1c(C(=O)N/N=C(\C)CCc2ccc(OC)cc2)nnn1-c1nonc1N | 0.47%
3 | Cc1ccc(CNC(=O)CSc2nnc3c(n2)[nH]c2ccc(F)cc23)cc1 | 2.6%
4 | CC(NC(=O)c1cc(=O)[nH]c2ccccc12)c1ccc(F)cc1F (configuration not stated) | -1.44%
5 | O=C(COc1ccc(-n2cnnn2)cc1)Nc1ccccc1Cl | -3.66%
6 | C/C(CC(O)(/C=N/O)c1ccccc1)=N\O (configuration not stated) | 1.21%
7 | Cc1ccc(NC(=O)Cn2c(=O)n(CCC(=O)NC3CCN(Cc4ccccc4)CC3)c(=O)c3ccccc32)cc1 | 0.79%
8 | CC1CCN(C(=O)COC(=O)CCC(=O)c2cccs2)CC1 | 0.85%
9 | CC(C)(C)n1nc2c(c1NC(=O)c1ccc(S(=O)(=O)N3CCCC3)cc1)CS(=O)C2 (configuration not stated) | 0.18%
10 | Cn1nc(C(=O)OCC(=O)N(Cc2ccccc2)C(C)(C)C)c2ccccc2c1=O | 0.45%
11 | COc1ccccc1C(=O)NC(CCSC)C(=O)N1CCN(C/C=C/c2ccccc2)CC1 (configuration not stated) | 2.33%
12 | Cc1nnc(NC2=NCCCCC2)o1 | -2%
13 | Cc1cc2c(cc1C)[n+](C)cn2CC(O)COCC1CC=CCC1 (configuration not stated) | 11.6% (active)
14 | OC(CNCc1ccc(Cl)c(Cl)c1)c1ccccc1 (configuration not stated) | 2.04%
15 | CC(C(=O)Nc1ccccc1-c1ccccc1)N1CCOCC1 (configuration not stated) | -18.3%
16 | CCOc1ccc(NC(=O)CCNC(=O)c2ccc(Br)cc2)cc1 | -4.23%
17 | COc1cccc(Cn2cc(/C=N/NC(=O)c3cc(O)cc(O)c3)c3ccccc32)c1 | 15.4% (active)
18 | COc1ccc2[nH]cc(CCN3C(=O)c4ccc(C(=O)O)cc4C3=O)c2c1 | -2.98%
19 | C[C@H](OC(=O)n1ccnc1)[C@@H]1O[C@@]2(C)CCC[C@@H]1O2 | -0.49%
20 | CC(C)(C)C1CCC(=NNC(=O)c2cc(-c3ccccc3)n[nH]2)CC1 (configuration not stated) | -5.15%
21 | CCCCN(CC)C(=S)Nc1ccc2nc3n(c(=O)c2c1)CCCCC3 | 11% (active)
22 | CCOC(=O)c1sc(-c2cccc([N+](=O)[O-])c2)cc1N | 20.4% (active)
23 | O=C(NCCc1ccccc1Cl)C1CCC(=O)N(CCCc2ccccc2)C1 (configuration not stated) | 3.05%

Row | SMILES | Tm shift relative to glycine control
24 | CC(=O)Nc1ccc(S(=O)(=O)NC(C)C(=O)OCCOc2ccc(F)cc2)cc1 (configuration not stated) | 22.1% (active)
25 | O=C(CCNS(=O)(=O)c1ccccc1)NCCSc1ccc(Br)cc1 | -2.33%
26 | COc1cc(NC(=O)c2ccc3c(c2)OCO3)ccc1NC(=O)c1cccs1 | 26.8% (active)
27 | CC(c1ccccn1)N(CCN(C)C)C(=S)Nc1ccccc1F (configuration not stated) | 0%
28 | CN(C(=O)CSc1nnc(-c2ccc3c(c2)OCO3)o1)C1CCS(=O)(=O)C1 (configuration not stated) | 1.73%
29 | CCCn1c(C)cc(-c2csc(NC(=O)CCc3nc4ccccc4c(=O)[nH]3)n2)c1C | -0.45%
30 | COc1cc([N+](=O)[O-])ccc1NC(=O)COC(=O)CCOc1ccc(C)cc1 | 2.57%
31 | O=C(CN1CCOCC1)N/N=C/c1ccc(-c2ccc(Br)cc2)o1 | -2.4%
32 | COC1=CCC2([N+](=O)[O-])CN(CC(=O)O)CC1([N+](=O)[O-])C2 (configuration not stated) | -3.94%
33 | COc1ccccc1N(CC(=O)N1CCCCC1)S(=O)(=O)c1ccccc1 | 0.84%
34 | COc1ccc(F)cc1S(=O)(=O)NCC(c1ccc2c(c1)OCO2)N1CCN(C)CC1 (configuration not stated) | -1.98%
35 | COc1cc(/C=C(\C#N)c2nc3ccccc3[nH]2)ccc1O | 28.5% (active)
36 | CC(C(=O)NC1CCS(=O)(=O)C1)N1C(=O)/C(=C/c2ccc(Cl)cc2)SC1=S (configuration not stated) | -5.79%
37 | Cc1ccc(C(=O)NNC(=O)c2cccs2)cc1 | 0.08%
38 | Cc1cc([N+](=O)[O-])ccc1NS(=O)(=O)c1ccccc1 | -13.4%
39 | Cc1ccc(-c2nnc(CN3CCN(C)CC3)o2)cc1 | 0.59%
40 | CCCC(C(=O)OCCN(CC)CC)(c1ccccc1)c1ccccc1 | -1.26%
41 | CC(C)S(=O)(=O)c1csc(NC(=O)Nc2ccc(Cl)cc2)c1Cl | 24.3% (active)
42 | C=CCc1cccc2cc(C(=O)NC3CCCC3)c(=O)oc12 | -0.75%
43 | CN(CC(=O)NCCc1ccc(S(N)(=O)=O)cc1)CC(=O)Nc1ccc(F)c(F)c1F | -1.98%
44 | CCOC(=O)c1ccccc1NC(=O)CSc1nc2c(sc(=S)n2CC)c(=O)[nH]1 | 2.58%
45 | CCOc1cnc(-c2c(-c3ccccc3Cl)noc2C)o1 | -1.94%
46 | C/C(CC(=O)NC(C)(C)C)=N\NC(=O)c1ccco1 | -2.4%

Row | SMILES | Tm shift relative to glycine control
47 | Cc1ccc(NC(=O)NC(=O)c2ccccc2)cc1F | -0.73%
48 | O=C(COC(=O)c1cc(=O)[nH]c2ccccc12)NCc1cccc(Cl)c1 | -0.85%
49 | COc1cccc(CNS(=O)(=O)c2csc(C(N)=O)c2)c1 | 2.62%
50 | Cc1ccc(CN2CCC(N3CCC(C(=O)NCC4CCCO4)CC3)CC2)o1 (configuration not stated) | 0.34%
51 | O=C(Nn1c(SCc2ccc([N+](=O)[O-])cc2)nc2ccccc2c1=O)c1ccc(F)cc1 | 14.8% (active)
52 | C=C(C)Cn1c(C)cc(C)c(S(=O)(=O)c2ccccc2C)c1=O | 2.34%
53 | Cc1ccc(-c2cc(C(=O)NN)n[nH]2)o1 | -1.08%
54 | Cc1ccn2cc(-c3nonc3C)cc2c1 | -33.8%
55 | COC(=O)c1ccc(NC(=O)C23CC4CC(C2)CC(n2cnc(Cl)n2)(C4)C3)cc1 | -0.61%
56 | O=C1C(=O)N(CCCN2CCOCC2)C(c2ccc([N+](=O)[O-])cc2)/C1=C(\O)c1ccc2c(c1)OCCO2 (configuration not stated) | 0%
57 | O=C(Nc1ccccc1)c1ccccc1NC(=O)C(F)(F)F | -1.92%
58 | CC[C@]12c3[nH]c4cc(CCC(=O)N(C)C)ccc4c3CCN1C(=O)[C@@H](CC(=O)NCC13CC4CC(CC(C4)C1)C3)C[C@@H]2C(=O)N1CCN(C(=O)C2CC2)CC1 | -2.56%
59 | NNc1nc2c(Cl)cccc2s1 | -0.09%
60 | Cc1nc2ccc(C(=O)N/N=C/c3ccc(O)cc3)cc2[nH]1 | -4.58%
61 | Cc1cc(N=Nc2ccc3ccccc3c2)ccc1O | 28.8% (active)
62 | CN1C(=O)c2cccc3c(N)ccc(c23)C1=O | 11.8% (active)
63 | CCCCCCC(O)(CCN1CCCCC1)c1ccccc1 (configuration not stated) | -3.65%
64 | CC(C)Oc1ccc(S(=O)(=O)N2CCOCC2)cc1NC(=O)C1CCCC1 | 2.72%
65 | COc1ccc(/C=N/N=C/c2c[nH]c(=O)c(C#N)c2Nc2ccccc2)cc1 | 35.8% (active)
66 | O=C(N/N=C/c1ccc(Cl)cc1)c1nc2ccc([N+](=O)[O-])cc2c(=O)[nH]1 | 1.51%
67 | O=C(Nc1cc(S(=O)(=O)N2CCOCC2)ccc1Cl)c1cc(=O)c2ccccc2o1 | 0.31%
68 | Cc1cccc(NC(=S)N2CCC(C(=O)c3ccc(F)cc3)CC2)c1 | -1.17%
69 | COc1ccc(C2NC(=O)N(C)C(C)=C2[N+](=O)[O-])cc1 (configuration not stated) | 0%

Row | SMILES | Tm shift relative to glycine control
70 | Cc1c(Br)ccc(NC(=O)COc2ccccc2C(N)=O)c1C | -0.92%
71 | COc1ccc(N2CCN(C(=O)CNC(=O)c3ccc(C(C)(C)C)cc3)CC2)cc1 | 3.46%
72 | O=S(=O)(NCCCc1ccccc1)c1ccc(Br)cc1 | -5.32%
73 | CN(C)c1ccc(NC(=S)N(CCc2ccccc2)C2CC(=O)N(c3c(Cl)cccc3Cl)C2=O)cc1 (configuration not stated) | -2.73%
74 | O=C(COC(=O)c1cc(-c2cccs2)nn1-c1ccccc1)Nc1cc([N+](=O)[O-])ccc1Cl | -1.02%
75 | CCOC(=O)CCP(=O)(O)C(O)(c1ccccc1)c1ccccc1 | -1.33%
76 | CCOc1cc(/C=N/Nc2cc(C)nc3ccc(C)cc23)ccc1O | -6.31%
77 | Cc1nonc1C(=O)N/N=C/c1ccc(O)cc1 | -3.82%
78 | NS(=O)(=O)c1ccc(NC(=S)N2CCCC2)cc1 | -6.36%
79 | Cc1ccc(C(=O)NNC(=O)c2ccncc2)cc1S(=O)(=O)N1CCCCC1 | -0.93%
80 | COC(=O)Nc1ncc(CN2C(=O)c3ccccc3C2=O)s1 | 13.7% (active)
81 | Nc1cccc(-c2cc(-c3ccccc3)nc(-c3cccc(N)c3)n2)c1 | 42.8% (active)
82 | O=C(COC(=O)c1ccc(F)cc1)Nc1ccc2c(c1)OCO2 | -2.46%
83 | O=C(CNS(=O)(=O)c1cccc(C(F)(F)F)c1)Nc1ccccc1F | -1.13%
84 | O=C(/C=C/c1ccc([N+](=O)[O-])o1)NNC(=O)c1ccc(F)cc1 | -1.3%
85 | CCOc1ccc2nc(C(=O)N3CCCC(C)C3)sc2c1 (configuration not stated) | 3.03%
86 | CC(C)Sc1nnc([C@H](Cc2ccccc2)NC(=O)OC(C)(C)C)o1 | 32.2% (active)
87 | Cc1ccc(N2CC(C(=O)NCCS(=O)(=O)N3CCN(c4ccccc4)CC3)CC2=O)cc1 (configuration not stated) | 0.09%
88 | Cc1nc2ccccc2nc1N/N=C/c1ccc(O)cc1O | 34.3% (active)
89 | COc1ccc(/C=N/Nc2cc(N3CCOCC3)nc(C)n2)c(OC)c1 | -3.16%
90 | C/C=C/C(=O)OCc1csc(CC(=O)Nc2ccccc2C)n1 | -1.3%
91 | Cc1cc(C)nc(-n2nc(C)cc2NC(=O)c2ccc(F)cc2F)n1 | -2.66%
92 | COc1ccccc1NC(=O)CN(c1ccccc1OC)S(=O)(=O)c1ccccc1 | 0.31%
